One assay deals with CREB5. The assay can be described thus: pooled miR-30 sensor sort-seq; sequence = guide strand. The note with it: shRNA.
Sequence TTGAACAATGTAATCTGTGTAG gave a sensor-assay potency score (higher = more potent) of -0.458.

Take TACACTTCTACAAGAAAGCTGT: the sensor-assay potency score (higher = more potent) was 0.523. Sequence TTACTTGTAAGTTTATTGCTGC yielded a sensor-assay potency score (higher = more potent) of 0.486. For TATGTGTTAACAACAACTGTTT, the sensor-assay potency score (higher = more potent) is -0.672.

In another assay the target is CREG1. Described as above. The conditions noted are these: shRNA.
On to TTTCTTGCAGAAGTTGGTCTGT, for which the sensor-assay potency score (higher = more potent) came to 0.391. The same measure, in the same setting: as for TCACCTTGGTCACAGTTCCTGA, the figure is -0.428. Still for that read-out and setting: as for TAGAAATAGGGCACGCCGCTGC, the figure is -0.314; as for TTTGTGGATCAAATCCATGTTT, -0.755. Same read-out and setting: as for TTGTGGATCAAATCCATGTTTC, the figure is -1.13; as for TTCTTGCAGAAGTTGGTCTGTG, -0.659; as for ATATTGGTTATATTCAACTTAG, -1.21. Turning to TCCAATAACAGGTCAACTCTAT, the sensor-assay potency score (higher = more potent) is -0.715.

Take TTCACCTTGGTCACAGTTCCTG: the sensor-assay potency score (higher = more potent) is -0.406. On the same count and under the same terms, as for TGGTCCACCAAAGTAGTCCAGG, the figure is -1.37; as for TTTGCAATATCCATTTCTGTTT, -1.42.

(Values after the OligoGym collection.)
Further: reference of the scale not given here.
